# Results filed as inconclusive are left out. Entries that show only a call come without a potency. Values without a mark were called inactive. Calls of active or inactive are those of the source. Calls follow the shape of the full dose curve.
# Molecular target: Beta-2 adrenergic receptor (Homo sapiens) (UniProt P07550)
# Test: Adrenergic beta2 receptor (ADRB2) small molecule agonists, cell-based qHTS assay (AID 1963593);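 also: CHO cells stably overexpressing human ADRB2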
# Conditions: CHO-ADRB2 cells, cAMP HTRF, 30 min; series mostly up to 92.4 µM
# Method in brief: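 CHO cells stably over-expressing ADRB2 were plated overnight at 37C, then dosed with compounds plus a stimulation mix containing 100uM IBMX and 25uM Ro-20-1724 for 0.5hr at room temperature. cAMP was measured by HTRF competition, 1hr.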
# Sequence of Beta-2 adrenergic receptor (Homo sapiens) (P07550 whole entry, looked up): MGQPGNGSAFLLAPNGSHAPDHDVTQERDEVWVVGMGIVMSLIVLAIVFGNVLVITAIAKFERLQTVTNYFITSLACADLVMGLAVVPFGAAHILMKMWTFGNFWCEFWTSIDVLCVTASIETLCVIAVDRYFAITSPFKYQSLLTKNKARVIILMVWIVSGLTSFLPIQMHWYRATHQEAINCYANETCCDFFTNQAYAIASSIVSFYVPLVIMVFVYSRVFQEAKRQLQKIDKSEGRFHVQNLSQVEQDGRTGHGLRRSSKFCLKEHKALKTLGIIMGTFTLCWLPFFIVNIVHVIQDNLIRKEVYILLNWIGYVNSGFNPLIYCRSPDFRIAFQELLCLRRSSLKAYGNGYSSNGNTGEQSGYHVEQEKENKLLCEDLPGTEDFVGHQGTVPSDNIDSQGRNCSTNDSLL
SMILES,Potency,activation
COC(=O)N(C(=O)N1CO[C@@]2(C(=O)OC)Cc3cc(Cl)ccc3C2=N1)c1ccc(OC(F)(F)F)cc1,inactive,
CN/C(=N\[N+](=O)[O-])NCc1cnc(Cl)s1,inactive,
CC(C)[C@@H](Nc1ccc(C(F)(F)F)cc1Cl)C(=O)OC(C#N)c1cccc(Oc2ccccc2)c1 (some centres not stated),inactive,
N#CCCl,inactive,
CCCC[N+]1(C)[C@@H]2CC(OC(=O)[C@H](CO)c3ccccc3)C[C@H]1[C@@H]1O[C@@H]12 (some centres not stated),inactive,
CC(C)[C@H](C(=O)OC(C#N)c1cccc(Oc2ccccc2)c1)c1ccc(OC(F)F)cc1 (some centres not stated),inactive,
CC(Cc1ccccc1)N(C)Cc1ccco1 (configuration not stated),inactive,
CCOC(=O)c1ncn2c1CN(C)C(=O)c1c(I)cccc1-2,inactive,
ClCc1cccc(Cl)c1,inactive,
Nc1c(Cl)c(F)nc(OCC(=O)O)c1Cl,inactive,
[As]#[In],inactive,
II,inactive,
CC(Cc1ccccc1)NCCn1cnc2c1c(=O)n(C)c(=O)n2C (configuration not stated),inactive,
[F][Sn]([c]1ccccc1)([c]1ccccc1)[c]1ccccc1,inactive,
C[N+]1(C)[C@@H]2CC[C@H]1CC(OC(=O)C(CO)c1ccccc1)C2 (some centres not stated),inactive,
CC(C(O)c1ccccc1)N(C)C/C=C/c1ccccc1 (configuration not stated),inactive,
CSC1=N[C@@](C)(c2ccccc2)C(=O)N1Nc1ccccc1,inactive,
CCCCCCCCP(=O)(O)O,inactive,
CC(C)(C)c1ccc(CSc2cnn(C(C)(C)C)c(=O)c2Cl)cc1,inactive,
CCSC(C)CC1CC(=O)C(/C(CC)=N/OC/C=C/Cl)=C(O)C1 (configuration not stated),inactive,
COc1ccc(-c2ccccc2)cc1NNC(=O)OC(C)C,inactive,

SMILES,Potency,activation
Cc1c([N+](=O)[O-])c(C)c([N+](=O)[O-])c(C(C)(C)C)c1[N+](=O)[O-],inactive,
ClCC(Cl)Cl,inactive,
CCC(C(N)=O)N1CCCC1=O (configuration not stated),inactive,
CN1C(=O)CN=C(c2ccccc2)c2cc([N+](=O)[O-])ccc21,inactive,
CCOC(=O)OC1=C(c2cc(C)ccc2C)C(=O)NC12CCC(OC)CC2 (configuration not stated),inactive,
CC(=O)OCC1=C(C(=O)O)N2C(=O)[C@@H](N)[C@H]2SC1,,15.1% [at 19 µM]
Nc1n[nH]c(N)n1,inactive,
CC(C)CCCCCCCOC(=O)c1ccccc1C(=O)OCCCCCCCC(C)C,inactive,
C1CCNCC1,inactive,
CN=CNc1ccc(C)cc1C,inactive,
O=C(O)C(Br)CBr (configuration not stated),inactive,
O=S1(=O)OCCO1,inactive,
CCCCCCCCCCCCCCCCCCn1cc[n+](C)c1,inactive,
CC[C@]1(O)CC[C@H]2[C@@H]3CCC4=CCCC[C@@H]4[C@H]3CC[C@@]21C,inactive,
CCCCS(=O)(=O)Cl,inactive,
BrCCCCBr,inactive,
COc1cc(C=O)cc2c1[C@H](COC(N)=O)[C@]1(OC(C)=O)ON2C[C@H]2[C@@H]1N2C(C)=O,inactive,
CC(Cc1ccccc1)NCCCCl (configuration not stated),inactive,
CC1=C(C(=O)O)N2C(=O)[C@@H](N)[C@H]2SC1,,0.75% [at 19 µM]
CC(C)[N+](=O)[O-],inactive,
CN(CCCC(O)c1cccnc1)N=O (configuration not stated),inactive,

# — PubChem BioAssay (Tox21)
